Each structure is given as a SMILES string. The panel holds about 83,000 compounds, 20% with a hit somewhere; the sample as a whole holds those more often.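 Testing used 96-well plates and a 48-hour single-concentration exposure. Example: -40 means 40% of the starting cells died.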 Unmarked numbers belong to inactive results. Active and inactive are the calls of the source. How the source made its calls: active means growth percent below 10; inactive means the rest.

Some test systems named below: SK-MEL-2 melanoma; EKVX NSCLC; SN12C renal; UO-31 renal; TK-10 renal; ACHN renal; CAKI-1 renal; A498 renal; CCRF-CEM leukemia; MOLT-4 leukemia.
Test in all cases: NCI-60 one-dose screen, 48 h (100 = growth as untreated, 0 = no growth, -100 = all killed)
Holding throughout (conditions): 10 µM unless noted

`O=C(Nc1nc2ccccc2s1)Nc1ccccc1Cl`: the growth in the experiment on SK-MEL-2 melanoma is 99.9%; with EKVX NSCLC, 64.5%; with SN12C renal, 83.9%; in the experiment on UO-31 renal, 66.8%; in the experiment on TK-10 renal, 84.7%; in the experiment with ACHN renal, 49.3%. For the same compound, the growth was 45.2% with CAKI-1 renal, 162% with A498 renal, 97.5% with CCRF-CEM leukemia and 107% with MOLT-4 leukemia.
Turning to `COC(=O)c1cc(C(=O)C(F)(F)F)n2c3ccccc3c3ccccc3c12`, the growth was 97.6% in the experiment with SK-MEL-2 melanoma; 78.3% in the experiment on EKVX NSCLC; 53.1% in the experiment with SN12C renal; 39% with UO-31 renal; 73.7% in the experiment on TK-10 renal; 18.2% in the experiment with ACHN renal. The growth in the experiment on CAKI-1 renal is 43.1%; with A498 renal it was 120%; with CCRF-CEM leukemia, 97.6%; in the experiment on MOLT-4 leukemia, 97.4%.
Consider `CC(Nc1ncnc2ccc(-c3ccc4oc(N)nc4c3)cc12)c1ccccc1` (stereo not given), for which the growth in the experiment with SK-MEL-2 melanoma is 34.6%; in the experiment with EKVX NSCLC it was 5.01% (active); in the experiment with SN12C renal, -17.7% (active); in the experiment with UO-31 renal it was -76.4% (active); with TK-10 renal it was -41.4% (active); in the experiment on ACHN renal, -64.2% (active). The growth in the experiment on CAKI-1 renal was -40.6% (active); in the experiment on A498 renal, 49.8%; in the experiment on CCRF-CEM leukemia, 2.38% (active); in the experiment on MOLT-4 leukemia it was -39.9% (active).
`COc1cc(/C=C/C(=O)c2cnn(-c3cc(=O)[nH]c4ccc(C)cc34)c2C)cc(OC)c1OC`: the growth in the experiment on SK-MEL-2 melanoma was -73.1% (active); with EKVX NSCLC, -9.39% (active); with SN12C renal, 10.4%; in the experiment on UO-31 renal, -45.8% (active); in the experiment with TK-10 renal, 37.8%; in the experiment with ACHN renal it was -8.39% (active). Besides, the growth was 16.4% in the experiment on CAKI-1 renal, 8.36% (active) with A498 renal, -22.2% (active) with CCRF-CEM leukemia and -8.06% (active) with MOLT-4 leukemia.
In the case of `COC(=O)c1c(C(=O)OC)c2c3ccccc3c3ccccc3n2c1C(=O)C(C)(C)C`, the growth is 83.4% with SK-MEL-2 melanoma; 96.2% in the experiment with EKVX NSCLC; 87.3% in the experiment on SN12C renal; 75.4% in the experiment with UO-31 renal; 105% with TK-10 renal; 82% with ACHN renal. The growth in the experiment on CAKI-1 renal was 60.7%; in the experiment with A498 renal, 132%; with CCRF-CEM leukemia, 65.6%; in the experiment with MOLT-4 leukemia, 45.7%.
On to `c1n[nH]cc1-c1nc2ccc3[nH]ncc3c2c2c1CC1(CC2)COC1`, for which the growth was 18.3% with SK-MEL-2 melanoma; 78.6% in the experiment on EKVX NSCLC; 38.9% with SN12C renal; 95.7% with UO-31 renal; 49.2% with TK-10 renal; 54.6% with ACHN renal. Also, the growth was 12.3% with CAKI-1 renal, 38.6% in the experiment on A498 renal, 30.3% in the experiment with CCRF-CEM leukemia and 32.8% in the experiment with MOLT-4 leukemia.
For `O=C(Cc1c(-c2cccc([N+](=O)[O-])c2)n(-c2ncnc3c2c(-c2ccccc2)c(-c2ccccc2)n3Cc2ccccc2)[nH]c1=O)c1ccc(Cl)c(Cl)c1`, the growth in the experiment with SK-MEL-2 melanoma is 1.5% (active); in the experiment with EKVX NSCLC, 11.1%; in the experiment on SN12C renal it was 38.5%; in the experiment on UO-31 renal, 39.8%; in the experiment with TK-10 renal, 59%; with ACHN renal, 40.4%. Moreover, the growth in the experiment with CAKI-1 renal is 21.1%; with A498 renal it was 70.3%; in the experiment with CCRF-CEM leukemia, 51.3%; in the experiment on MOLT-4 leukemia, 41.9%.
With `Cc1nc2sccn2c1-c1nnc(SCc2ccccc2)o1`, the growth in the experiment with SK-MEL-2 melanoma was 87%; with EKVX NSCLC, 87.5%; in the experiment on SN12C renal it was 86.6%; with UO-31 renal, 74.2%; with TK-10 renal, 110%; with ACHN renal, 92.6%. In addition, the growth was 85.2% in the experiment with CAKI-1 renal, 87.8% in the experiment on A498 renal, 91.3% in the experiment on CCRF-CEM leukemia and 88.1% in the experiment with MOLT-4 leukemia.
For `Cn1cc(-c2cc(N)n3nc(-c4c[nH]c5ccc(F)cc45)cc3n2)c2cccnc21`, the growth is 86.8% in the experiment with SK-MEL-2 melanoma; -64.9% (active) with EKVX NSCLC; -80.6% (active) with SN12C renal; -75.8% (active) in the experiment on UO-31 renal; -68.7% (active) in the experiment on TK-10 renal; -93.8% (active) with ACHN renal. Moreover, the growth with CAKI-1 renal is -70.7% (active); with A498 renal, -74.8% (active); with CCRF-CEM leukemia, -34.6% (active); in the experiment with MOLT-4 leukemia, -30.1% (active).
Regarding `N#C/C(=C/c1ccc(Cl)cc1)c1nnc(NC(=O)c2ccc(-n3c(=O)[nH]c4ccccc4c3=O)cc2)s1`, the growth with SK-MEL-2 melanoma is 91.6%; in the experiment on EKVX NSCLC it was 86%; in the experiment with SN12C renal it was 61.1%; with UO-31 renal it was 77.8%; in the experiment on TK-10 renal, 114%; in the experiment with ACHN renal it was 84.3%. The growth with CAKI-1 renal is 95.5%; in the experiment with A498 renal it was 116%; with CCRF-CEM leukemia, 97.9%; in the experiment on MOLT-4 leukemia, 94.9%.
As to `O=C1Nc2cc(-c3ccc(NS(=O)(=O)c4ccc(-c5ccccc5)cc4)cc3)ccc2/C1=C/c1ccc[nH]1`, the growth is 83.1% in the experiment with SK-MEL-2 melanoma; 10.9% in the experiment on EKVX NSCLC; 16.3% with SN12C renal; 68.5% in the experiment with UO-31 renal; 49% with TK-10 renal; 47.4% in the experiment on ACHN renal. Also, the growth was 40.7% in the experiment on CAKI-1 renal, 75.6% in the experiment on A498 renal, 32.2% in the experiment on CCRF-CEM leukemia and 27.6% in the experiment on MOLT-4 leukemia.
As to `CC[C@]12C=CCN3CC[C@@]4(c5ccc(OC)cc5N(C)[C@H]4[C@@](O)(C(=O)OC)[C@@H]1OC(=O)CCC[P+](c1ccc(OC)cc1)(c1ccc(OC)cc1)c1ccc(OC)cc1)[C@@H]32`, the growth was -90.6% (active) in the experiment on SK-MEL-2 melanoma; -85% (active) in the experiment with EKVX NSCLC; -93.4% (active) in the experiment with SN12C renal; -56.8% (active) in the experiment with UO-31 renal; -90.7% (active) in the experiment with TK-10 renal; -95.8% (active) with ACHN renal. In addition, the growth in the experiment on CAKI-1 renal was -93.4% (active); with A498 renal it was -83.2% (active); in the experiment on CCRF-CEM leukemia it was -71.2% (active); with MOLT-4 leukemia, -36.7% (active).
For `O=C(CSc1nc2ccccc2c(=O)[nH]1)NNC(=O)c1ccccc1Cl`, the growth was 105% in the experiment on SK-MEL-2 melanoma; 109% with EKVX NSCLC; 112% with SN12C renal; 91.2% in the experiment with UO-31 renal; 105% with TK-10 renal; 112% with ACHN renal. Besides, the growth was 90.4% in the experiment with CAKI-1 renal, 100% in the experiment on A498 renal, 120% in the experiment on CCRF-CEM leukemia and 111% in the experiment with MOLT-4 leukemia.
Consider `Nc1nc2cc(-c3ccc4ncnc(NCc5ccccc5)c4c3)ccc2o1`, for which the growth was 42.2% in the experiment with SK-MEL-2 melanoma; 0.598% (active) in the experiment on EKVX NSCLC; -33.7% (active) with SN12C renal; -73.4% (active) in the experiment on UO-31 renal; -28.5% (active) in the experiment on TK-10 renal; -62.4% (active) with ACHN renal. The growth in the experiment on CAKI-1 renal was -24.9% (active); in the experiment with A498 renal it was 41.6%; with CCRF-CEM leukemia it was 29.6%; in the experiment on MOLT-4 leukemia, -20.1% (active).

Values taken from PubChem BioAssay (NCI).
